Data on 19 molecules can be found in paper PMC5540273 (PLoS ONE, 2017).

What all share (conditions): concentration: 1 μM, replicates: in singlicate; n = 1
The subject of experiment [1] is CDK4.
Experiment [2] has as its system CDK5.
Experiment [3] deals with CDK7.
Experiment [4] concerns CDK8.
In experiment [5] the test system is CDK9.
In experiment [6] the test system is CDKL1.
The subject of experiment [7] is CDKL2.
Experiment [8] deals with CDKL3.
In experiment [9] the test system is CDKL5.
Experiment [10] relates to CHEK1.
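Note: KINOMEscan kinase panel screen.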

Consider `Cc1cccc(-c2nc(-c3ccc(S(C)(=O)=O)cc3)sc2-c2ccnc(NCCc3ccccc3)c2)c1`, for which the “%Inh” value was found to be 0% in experiment [1]; 9% in experiment [2]; 2% in [3]; 15% in experiment [4]; 1% in experiment [5]; 14% in experiment [6]. In addition, the “%Inh” value in experiment [7] is reported as 13%; in experiment [8] it was 10%; in experiment [9], 23%; in experiment [10], 0%.
In the case of `Cl.NC(=O)c1cccc(Nc2nccc(Nc3ccc(Oc4cccc(Cl)c4)c(Cl)c3)n2)c1` [GW659008], the “%Inh” value in [1] worked out at 48%; in [2] it was 0%; in [3], 0%; in [4], 28%; in [5], 0%; in [6], 9%. In addition, the “%Inh” value stood at 23% in [7], 0% in [8], 0% in experiment [9] and 0% in experiment [10].
Turning to `CN1C(=O)C(Nc2ccc(Cl)c(C(=O)O)c2)=C(c2ccc(Cl)cc2)C1=O` [SB-404290], the “%Inh” value in experiment [1] stood at 47%; in experiment [2] it was 0%; in experiment [3], 0%; in experiment [4], 0%; in experiment [5], 0%; in [6], 1%. Moreover, the “%Inh” value in experiment [7] is listed as 13%; in experiment [8], 0%; in [9], 16%; in experiment [10], 0%.
Take `Cc1ccccc1-n1cnc2c(N)ncnc21` [SKF-97510]: the “%Inh” value was determined as 0% in experiment [1]; 0% in experiment [2]; 0% in experiment [3]; 0% in experiment [4]; 0% in [5]; 14% in experiment [6]. The “%Inh” value in experiment [7] amounted to 0%; in experiment [8], 39%; in [9], 0%; in experiment [10] it was 5%.
For the molecule `O=C(O)COc1ncnc2cc(-c3ccc4[nH]ncc4c3)sc12`, the “%Inh” value came out at 0% in experiment [1]; 45% in experiment [2]; 30% in [3]; 4% in experiment [4]; 0% in [5]; 11% in experiment [6]. Also, the “%Inh” value in experiment [7] amounted to 0%; in experiment [8] it was 13%; in experiment [9], 17%; in experiment [10] it was 0%.
For `COc1ccc(Nc2nccc(NCCNC(=O)Nc3ccccc3F)n2)cc1` [GSK1379901], the “%Inh” value was found to be 0% in experiment [1]; 0% in experiment [2]; 0% in experiment [3]; 0% in experiment [4]; 1% in experiment [5]; 4% in [6]. For the same molecule, the “%Inh” value is on record as 9% in experiment [7], 0% in experiment [8], 3% in experiment [9] and 0% in experiment [10].
As to `O=C(Nc1n[nH]c2nc(-c3nccs3)c(Br)cc12)C1CCCC1` [SB-742609], the “%Inh” value is 81% in experiment [1]; 0% in [2]; 73% in experiment [3]; 0% in [4]; 100% in experiment [5]; 0% in experiment [6]. In addition, the “%Inh” value in experiment [7] came out at 88%; in experiment [8] it was 0%; in experiment [9] it was 0%; in [10], 0%.
On to `Nc1ncnc2[nH]c(-c3ccccc3)nc12` [AH5015], for which the “%Inh” value in experiment [1] was 7%; in experiment [2], 0%; in experiment [3], 0%; in experiment [4], 0%; in experiment [5], 0%; in experiment [6], 6%. For the same molecule, the “%Inh” value came out at 32% in [7], 0% in [8], 0% in [9] and 0% in [10].
With `COc1cccc(NC(=O)NC2CCN(c3ccnc(Nc4ccc(F)cc4)n3)C2)c1` (stereo not shown) [GSK1379721], the “%Inh” value in [1] amounted to 0%; in experiment [2], 0%; in [3], 0%; in experiment [4], 61%; in [5], 14%; in [6], 5%. Moreover, the “%Inh” value is 61% in [7], 0% in [8], 7% in experiment [9] and 2% in experiment [10].
Turning to `Cc1nnc(-c2ccc3occ(-c4ccc(S(C)=O)cc4)c3c2)[nH]1` (stereo not shown), the “%Inh” value in experiment [1], in experiment [2], in experiment [3], in [4], in experiment [5] and in experiment [6] was 0% throughout. Further, the “%Inh” value was found to be 0% in experiment [7], 0% in experiment [8], 12% in [9] and 0% in [10].
For `Cc1cc(N2Cc3ccccc3C2)nc(Nc2ccc(S(=O)(=O)N3CCOCC3)cc2)n1.Cl` [GSK1669917], the “%Inh” value in [1] was found to be 0%; in [2] it was 0%; in [3], 0%; in experiment [4], 33%; in experiment [5] it was 0%; in [6], 0%. In addition, the “%Inh” value is given as 0% in experiment [7], 0% in experiment [8], 6% in experiment [9] and 0% in experiment [10].
Regarding `O=C(Nc1n[nH]c2cc(-c3cccc(F)c3F)ccc12)C1CC1` [SB-733894], the “%Inh” value in experiment [1] was 0%; in [2], 0%; in experiment [3] it was 17%; in experiment [4] it was 89%; in [5], 5%; in [6], 37%. In addition, the “%Inh” value stood at 95% in experiment [7], 48% in [8], 0% in experiment [9] and 3% in experiment [10].
For the molecule `Nc1nc(-c2nccs2)c(-c2ccnc3ccccc23)s1` [GW693542], the “%Inh” value in [1] came out at 15%; in experiment [2], 0%; in experiment [3], 0%; in [4], 14%; in experiment [5] it was 0%; in experiment [6], 0%. In addition, the “%Inh” value in [7] was found to be 26%; in [8], 0%; in experiment [9] it was 4%; in [10] it was 5%.
Turning to `COc1ccc2nc(-c3cccc(C)n3)nc(Nc3ccncc3)c2c1` [GSK204919], the “%Inh” value in experiment [1] is recorded as 0%; in [2], 0%; in experiment [3], 0%; in [4], 7%; in experiment [5], 0%; in experiment [6] it was 4%. The “%Inh” value in [7] was found to be 24%; in [8] it was 0%; in experiment [9] it was 0%; in [10] it was 10%.
On to `O=S(=O)(c1ccc(-c2ccnc3[nH]ccc23)cc1)N1CCCC1` [GSK846226], for which the “%Inh” value is 0% in experiment [1]; 0% in experiment [2]; 2% in [3]; 0% in experiment [4]; 0% in [5]; 7% in experiment [6]. In addition, the “%Inh” value in experiment [7] was 5%; in experiment [8] it was 0%; in experiment [9], 4%; in [10], 0%.
On to `O=C(Nc1ccccc1)Nc1cccc(Oc2ccc3nccn3n2)c1`, for which the “%Inh” value stood at 0% in [1]; 0% in experiment [2]; 0% in [3]; 76% in experiment [4]; 0% in experiment [5]; 12% in experiment [6]. The “%Inh” value in experiment [7] turned out to be 4%; in [8] it was 0%; in [9] it was 2%; in experiment [10] it was 0%.
Regarding `Cc1c(Cn2ccn3c(=O)cc(N4CCOCC4)nc23)cccc1C(F)(F)F` [GSK2289044], the “%Inh” value was found to be 4% in experiment [1]; 0% in experiment [2]; 0% in [3]; 0% in [4]; 0% in [5]; 3% in experiment [6]. Further, the “%Inh” value in experiment [7] is given as 10%; in experiment [8] it was 0%; in experiment [9] it was 16%; in experiment [10], 0%.
`O=C(Nc1n[nH]c2nc(-c3nccs3)c(Br)cc12)C1CC1` [SB-742251]: the “%Inh” value in experiment [1] stood at 44%; in experiment [2] it was 0%; in [3], 12%; in [4], 25%; in [5], 0%; in experiment [6], 24%. In addition, the “%Inh” value in experiment [7] came out at 92.3%; in [8], 0%; in [9], 0%; in experiment [10], 0%.
Consider `O=C1NC(=O)C(N2CCc3ccccc32)=C1c1ccccc1Cl` [SB-373598], for which the “%Inh” value in experiment [1] is given as 27%; in [2], 0%; in experiment [3], 29%; in [4] it was 25%; in experiment [5], 8%; in experiment [6] it was 18%. For the same molecule, the “%Inh” value turned out to be 23% in experiment [7], 4% in experiment [8], 0% in [9] and 2% in experiment [10].
